Measurements as given in article PMC11062922 (Nature Chemical Biology, 2023).

These compounds were tested on CLK4. Conditions: read-out: apparent Kd; compound concentrations:100 nM and 1000 nM (sheet 'Samples'); n = 1.
Parameters: species or system human, MV4-11 + K-562 + COLO205 + SK-N-BE2 + OVCAR-8

Row | Compound | potency estimated from few doses
1 | O=c1[nH]cc(-c2ccc(O)cc2)c2sc(-c3ccncc3)cc12 [GSK1033723A] | 148 nM
2 | COc1ccc(CSc2nnc(-c3ccc4ncsc4c3)o2)cc1C(F)(F)F [TPKI-91] | 599 nM
3 | COc1cc2c(cc1Nc1nc(Nc3ccsc3C(N)=O)c3cc[nH]c3n1)N(C(=O)CN(C)C)CCC2(C)C [GSK2163632A] | 1180 nM

These compounds were tested on CSNK1D. Conditions: read-out: apparent Kd; compound concentrations:100 nM and 1000 nM (sheet 'Samples'); n = 1.
Parameters: species or system human, MV4-11 + K-562 + COLO205 + SK-N-BE2 + OVCAR-8

Row | Compound | potency estimated from few doses
4 | Fc1ccc(-c2ncn(C3CCNCC3)c2-c2ccnc(Oc3ccccc3)n2)cc1 [SB-239272] | 88.7 nM
5 | NC(=O)Cc1ccccc1Oc1nccc(-c2c(-c3ccc(F)cc3)ncn2C2CCNCC2)n1 [SB-264865] | 1300 nM
6 | Fc1ccc(-c2ncn(C3CCNCC3)c2-c2ccnc(Oc3ccc(-c4ccccc4)cc3)n2)cc1 [SB-245391] | 486 nM
7 | N#Cc1ccc(Oc2nccc(-c3c(-c4ccc(F)cc4)ncn3C3CCNCC3)n2)cc1 [SB-242721] | 710 nM
8 | Fc1ccc(-c2ncn(C3CCNCC3)c2-c2ccnc(Oc3ccc(Oc4ccccc4)cc3)n2)cc1 [SB-245392] | 616 nM
9 | CCc1ccc(Oc2nccc(-c3c(-c4ccc(F)cc4)ncn3C3CCNCC3)n2)cc1 [SB-242719] | 419 nM
10 | Fc1ccc(-c2ncn(C3CCNCC3)c2-c2ccnc(Oc3ccc(F)c(F)c3)n2)cc1 [SB-253228] | 505 nM
